Structures are written as SMILES. The panel holds about 83,000 compounds, 20% with a hit somewhere; the sample as a whole holds those more often.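 96-well plates, one dose, 48 hours. Percent growth reported; active if below 10.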 Unmarked numbers belong to inactive results. Activity calls are given as the source filed them.

Common to all, as to experiment: NCI-60 one-dose screen, 48 h (100 = growth as untreated, 0 = no growth, -100 = all killed)
Conditions in all cases: 10 µM unless noted

Test [1] has as its system HCT-15 colon.
Test [2] deals with HT29 colon.
The test system of test [3] is SNB-75 CNS.
For test [4], the system named is SNB-19 CNS.
Test [5] relates to U251 CNS.
For test [6], the system named is PC-3 prostate.
In test [7] the test system is SK-MEL-5 melanoma.
In test [8] the test system is UACC-62 melanoma.
Test [9] has as its system LOX IMVI melanoma.
For test [10], the system named is SK-MEL-28 melanoma.

For the compound `O=C1CC23OC(C(O)c4ccccc4N12)C1C(c2ccccc2)=NOC13` (stereo not given), the growth in test [1] is 29.7%; in [2], 13.9%; in [3], 33.4%; in [4], 44%; in test [5], 40.2%; in test [6], 50%. For the same compound, the growth was 31.7% in [7], 28.2% in [8], 37.8% in test [9] and 64.1% in test [10].

Turning to `Cc1cnc(SCc2ccc(Cl)cc2)[nH]c1=S`, the growth was 101% in test [1]; 82.9% in test [2]; 85.2% in [3]; 98.2% in test [4]; 96.3% in test [5]; 104% in [6]. Moreover, the growth was 96.9% in test [7], 99.4% in test [8], 101% in test [9] and 98.9% in test [10].

For `O=C(Nc1nc(-c2ccccc2)cs1)c1cc(-c2ccc(Br)cc2)nc2ccccc12`, the growth in [1] is 33%; in test [2], 39.8%; in test [3] it was 85.1%; in test [4], 79.2%; in [5], 42%; in test [6] it was 28.9%. Moreover, the growth in [7] was 54.8%; in test [8], 50.5%; in [9] it was 42.7%; in test [10], 68.3%.

On to `CSc1nc(-c2cccs2)c2c(N)[nH]nc2n1`, for which the growth in test [1] was 99.6%; in test [2] it was 93.2%; in test [3], 93.7%; in test [4], 106%; in test [5], 98.9%; in test [6], 93.6%. For the same compound, the growth in [7] is 101%; in test [8] it was 93.7%; in [9], 93.3%; in test [10], 114%.

Consider `Cc1ccccc1NC(=O)c1sc2nc(C)c(C(C)O)cc2c1N` (stereo not given), for which the growth in [1] is 35.3%; in test [2] it was 3.12% (active); in test [3] it was 53.9%; in test [4] it was 32.5%; in [5], 28.8%; in [6], 60.9%. Besides, the growth was 31.4% in test [7], 25.5% in test [8], 44.2% in test [9] and 67.2% in test [10].

For `CSc1nc(-c2ccco2)c2c(N)[nH]nc2n1`, the growth was 102% in test [1]; 93.6% in [2]; 103% in test [3]; 110% in [4]; 103% in test [5]; 101% in test [6]. Besides, the growth was 100% in test [7], 92.2% in test [8], 92.3% in test [9] and 112% in test [10].

For the compound `CC(C)(C)c1nc2c(s1)c1nc(N)ncc1c1ccc(NS(=O)(=O)c3c(F)cccc3F)c(F)c12`, the growth in [1] is 42.7%; in [2] it was 10.8%; in test [3] it was 57.4%; in test [4], 105%; in test [5] it was 73%; in test [6] it was 51.9%. Further, the growth is 36.1% in test [7], -2.66% (active) in [8], 20.5% in test [9] and 4.5% (active) in test [10].

Regarding `COc1cc2c(Nc3ccc(NC(=O)Nc4ccc(Cl)c(C(F)(F)F)c4)c(Cl)c3)ncnc2cc1OCCCN1CCN(C)CC1`, the growth in test [1] is 86.7%; in test [2] it was 1.14% (active); in test [3] it was 31.3%; in test [4] it was -79% (active); in [5], -89.5% (active); in test [6], -25.3% (active). For the same compound, the growth in test [7] is -44.6% (active); in test [8], 0.23% (active); in test [9], -88.3% (active); in test [10], 36.1%.

As to `C=C1C(=O)O[C@H]2[C@H]1CC/C(COC(=O)CCCCC(=O)OC/C1=C/CC[C@@]3(C)O[C@H]3[C@H]3OC(=O)C(=C)[C@@H]3CC1)=C\CC[C@@]1(C)O[C@@H]21`, the growth in [1] is 18.1%; in test [2], 40.1%; in test [3] it was 79.2%; in [4] it was 89.9%; in test [5], 81.4%; in [6] it was 68.6%. Besides, the growth was 77.9% in [7], 48.3% in test [8], 52.2% in [9] and 76.8% in [10].

For `Cc1ccc(SC2c3ccc(C)cc3Oc3nc(N)c(C#N)c(N)c32)cc1` (stereo not given), the growth in test [1] is 30.7%; in test [2], 103%; in test [3], 73.2%; in test [4] it was 109%; in [5], 85.1%; in [6], 80.6%. For the same compound, the growth in test [7] is 63.8%; in [8] it was 103%; in test [9] it was 37.7%; in test [10], 87.7%.

As for `Nc1ccccc1NC(=O)c1ccc(CSc2nc(N3CCOCC3)c3cccn3n2)cc1`, the growth in test [1] was 20.1%; in test [2] it was 0.895% (active); in [3] it was 20.3%; in test [4], 32.7%; in test [5], 2.15% (active); in test [6] it was 23.1%. Besides, the growth in [7] was -41.1% (active); in test [8], -31.9% (active); in test [9], -38.6% (active); in [10] it was 16.3%.

For the compound `COC(=O)/C=C1\SC(=Nc2ccc(C(F)(F)F)cc2)N(CCc2c[nH]c3ccccc23)C1=O`, the growth in test [1] is -71.4% (active); in test [2], -34.1% (active); in test [3] it was 59.2%; in test [4], -51.7% (active); in test [5] it was -87.8% (active); in test [6], -61.1% (active). For the same compound, the growth in [7] was -88.8% (active); in [8], -62.5% (active); in [9], -97% (active); in test [10], -58.9% (active).

With `O=C(Nc1ccc(N=Cc2ccccc2O)cc1)NC1C=c2ccccc2=CC1` (stereo not given), the growth is 100% in [1]; 104% in [2]; 86.3% in [3]; 100% in test [4]; 93.2% in test [5]; 104% in [6]. Further, the growth in test [7] is 98.7%; in test [8], 92.7%; in test [9], 105%; in test [10], 99.8%.

With `CCOC(=O)C1=C(C)n2nc(CC#N)c(C#N)c2NC1c1ccc(CC)cc1` (stereo not given), the growth was 99.6% in test [1]; 107% in test [2]; 88.5% in test [3]; 106% in test [4]; 101% in [5]; 90.8% in test [6]. Further, the growth in test [7] was 96.6%; in test [8], 94.5%; in test [9] it was 92.7%; in [10], 103%.

The values above are taken from PubChem BioAssay (NCI).
